PLK1 PBD inh = qHTS for Inhibitors of PLK1-PDB (polo-like kinase 1 - polo-box domain): Primary Screen; Serine/threonine-protein kinase PLK1 (Homo sapiens), P53350; Potency, µM, inactives show max response, negative = inhibition, most hits filed as inhibitors; Plk1 PBD binding of FITC phosphopeptide, fluorescence polarization; 360,000 tested, 2.8% active; also: potency is read from the fitted curve at half-maximal effect; series mostly up to about 57 µM; % is scaled to controls: 0 for no effect and ±100 for the full control effect; nearly all actives have a fitted effect of over 65% in size
BAZ2B block = qHTS Assay for Inhibitors of BAZ2B; Bromodomain adjacent to zinc finger domain protein 2B (Homo sapiens), Q9UIF8; AlphaScreen BAZ2B-H3K14Ac peptide displacement; Potency, µM (titrated, usually from 114 µM), inactives show top-dose activity change, negative = inhibition, hits mostly inhibitors; 360,000 tested, 4.4% active; also: potency is read from the fitted curve at half-maximal effect; % is scaled to controls: 0 for no effect and ±100 for the full control effect; nearly all actives have a fitted effect of over 60% in size
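BAZ2B 50 nM plus b-H3(5-23)K14Ac 50 nM, PBS pH 7.4/0.01% Tween-20, 30 min RT; compound added (max 110 uM), 30 min RT; streptavidin donor/Ni-chelate acceptor beads 10 ug/mL final, 20 min dark; AlphaScreen read.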
G9a block = qHTS Assay for Inhibitors of Histone Lysine Methyltransferase G9a; Potency, µM (titrated, usually from 102 µM), for the others: at the top dose activity, negative = inhibition, most hits filed as inhibitors; Histone-lysine N-methyltransferase EHMT2 (Homo sapiens), Q96KQ7; AID 504332, 2011; G9a H3K9 monomethylation, AlphaScreen, 2 h; 350,000 tested, 8.8% active; also: potency is read from the fitted curve at half-maximal effect; % is scaled to controls: 0 for no effect and ±100 for the full control effect; nearly all actives have a fitted effect of over 75% in size
Target sequence (Q96KQ7 913-1193 limits assumed): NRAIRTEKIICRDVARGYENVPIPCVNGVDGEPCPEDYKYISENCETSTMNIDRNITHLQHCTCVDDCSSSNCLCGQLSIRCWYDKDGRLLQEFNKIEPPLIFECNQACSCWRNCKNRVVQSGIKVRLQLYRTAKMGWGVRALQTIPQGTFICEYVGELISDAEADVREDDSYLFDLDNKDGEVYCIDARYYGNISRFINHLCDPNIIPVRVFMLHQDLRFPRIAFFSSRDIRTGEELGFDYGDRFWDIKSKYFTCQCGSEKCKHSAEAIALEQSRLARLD
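Chemiluminescent proximity detection of H3K9 monomethylation, read after 10 min bead incubation in the dark. Reaction: 20 nM G9a, 500 nM biotin-H3K9 peptide, 20 uM SAM cofactor, 2 h, room temperature, following 15 min enzyme-compound preincubation.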
JMJD2A Tudor inh = qHTS Assay for Inhibitors of JMJD2A-Tudor Domain; Potency, µM (series often up to 114 µM), for the others: at the highest dose activity change, negative = inhibition, hits mostly inhibitors; Lysine-specific demethylase 4A (Homo sapiens), O75164; AlphaScreen JMJD2A-Tudor / H3K4me3 peptide binding; AID 504339, 2011; 390,000 tested, 4.4% active; also: potency is read from the fitted curve at half-maximal effect; % is scaled to controls: 0 for no effect and ±100 for the full control effect; nearly all actives have a fitted effect of over 50% in size
HP1b binding inh = HTS for Inhibitors of HP1-beta Chromodomain Interactions with Methylated Histone Tails. Potency, µM (titrated, usually from 114 µM), without a hit: at the highest dose activity change, negative = inhibition, actives largely listed as inhibitors. AlphaScreen HP1-beta / biotin-H3K9me3 peptide binding. 390,000 tested, 0.56% active; also: potency is read from the fitted curve at half-maximal effect; nearly all actives have a fitted effect of over 70% in size
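AlphaScreen: HP1-beta (50 nM) preformed 30 min with biotin-H3(1-18)K9me3 peptide (50 nM) in PBS pH 7.4, 0.01% Tween-20. Compound added for 30 min at RT, then streptavidin donor/nickel chelate acceptor beads (10 ug/mL) for 30 min.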
PI5P4Ka inh = qHTS for Inhibitors of phosphatidylinositol 5-phosphate 4-kinase (PI5P4K). 330,000 tested, 1.2% active. PI5P4Kalpha enzyme, ADP-Glo luminescence, 60 min; hits give low values. max response, %; active = max response of -50% or lower; inconclusive = between -30% and -50%; inactive = -30% or higher; also: value at the top dose of about 77 µM; % is scaled to controls: 0 for no effect and ±100 for the full control effect
Target sequence (P48426 whole entry, looked up): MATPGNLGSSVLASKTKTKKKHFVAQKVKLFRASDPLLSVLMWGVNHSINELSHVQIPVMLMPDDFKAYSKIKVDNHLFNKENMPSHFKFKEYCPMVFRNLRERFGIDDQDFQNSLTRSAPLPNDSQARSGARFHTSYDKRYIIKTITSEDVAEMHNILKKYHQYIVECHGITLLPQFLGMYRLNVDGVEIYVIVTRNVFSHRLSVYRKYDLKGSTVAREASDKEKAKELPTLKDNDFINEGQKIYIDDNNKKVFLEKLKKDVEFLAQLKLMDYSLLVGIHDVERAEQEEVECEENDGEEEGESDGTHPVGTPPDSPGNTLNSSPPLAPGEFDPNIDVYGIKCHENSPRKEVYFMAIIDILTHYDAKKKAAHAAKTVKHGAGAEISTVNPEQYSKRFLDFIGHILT
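Quantitative HTS of the MLSMR library against PI5P4Kalpha with substrate. ATP added last at 5 microM final; room temperature, 60 minutes. Remaining ATP depleted, ADP converted and read as luminescence.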
TbPYK inh = qHTS of Trypanosoma Brucei Inhibitors: Confirmatory Assay for Cherry-picked Compounds. 890 tested, 67% active. shares compounds with PLK1 PBD inh. recombinant TbPYK, Kinase-Glo ATP luminescence. Potency, µM (series often up to 76.9 µM), inactives show top-dose activity change, negative = inhibition, usual class: inhibitors; also: potency is read from the fitted curve at half-maximal effect; % is scaled to controls: 0 for no effect and ±100 for the full control effect; nearly all actives have a fitted effect of over 70% in size
TbPYK orthogonal = qHTS of Trypanosoma Brucei Inhibitors: Orthogonal Assay for Cherry-picked Compounds; shares compounds with PLK1 PBD inh; recombinant TbPYK, ADP-Glo luminescence, 60 min; 890 tested, 62% active; AID 720584, 2013; Potency, µM (top dose mostly 76.9 µM), inactives show at the highest dose activity change, negative = inhibition, usual class: inhibitors; also: potency is read from the fitted curve at half-maximal effect; % is scaled to controls: 0 for no effect and ±100 for the full control effect; nearly all actives have a fitted effect of over 75% in size
* marks the source's active call; other numbers are inactive results; ? = inconclusive; · = no result given; [ ] = remark or other dose. Hits are enriched below; roughly 12% of the tested compounds scored in any of these assays. Unless noted, calls follow the shape of the dose curve; as a rule, active = well fitted curve in the direction sought with a large enough effect; inconclusive = small, poorly fitted or top-dose-only effect, or another doubt; inactive = no such curve, though single readings can be large; an effect the other way counts as inactive or inconclusive.

SMILES	PLK1 PBD inh	BAZ2B block	G9a block	JMJD2A Tudor inh	HP1b binding inh	PI5P4Ka inh	TbPYK inh	TbPYK orthogonal
CCCCSc1nc(CCC)cc(=O)[nH]1	-2%	0%	?	-11%	21%	-2	·	·
O=C(NCC1CCCCC1)c1cc(S(=O)(=O)N2CCOCC2)ccc1F	4%	4%	19%[2.33 µM]	-9%	30%	2	·	·
O=C(Nc1cccc(Cl)c1)c1ccc(OC(=S)N2CCOCC2)cc1	-9%	0%	-24%	-11%	40%	6	·	·
COc1ccccc1OCCCCN1CCN(C(c2ccccc2)c2ccccc2)CC1	-9%	?	-11%[59 µM]	?	?	4	·	·
COc1ccc(CC(=O)Nc2ccc(-c3nc4ccccc4s3)c(C)c2)cc1OC	·	-4%	13%[59 µM]	-12%	21%	·	·	·
N#CC1=C2SCN(Cc3ccccc3)CN2C(=O)CC1c1ccccc1F (stereo not drawn)	17µM*	-38%	1.8µM*	79µM*	?	-77*	1.8µM*	1.6µM*
Cc1ccccc1C(=O)NNC(=O)c1ccc2nc[nH]c2c1	-3%	-34%	-7%[0.501 µM]	-18%	18%	?	·	·
Cc1c(NC(=S)NC(=O)COc2ccccc2)c(=O)n(-c2ccccc2)n1C	-9%	7%	21%[59 µM]	-13%	-3%	-9	·	·
CCc1ccccc1N1CSC2=C(C#N)C(c3cc(OC)c(OC)cc3OC)CC(=O)N2C1 (stereo not drawn)	15µM*	50µM*	?	8.9µM*	-75%	?	0.71µM*	1.1µM*
Cc1ccc(-c2nc(SCC(=O)NCc3ccco3)c3c(=O)n(C)c(=O)n(C)c3n2)cc1	·	4%	4%[59 µM]	-1%	26%[57 µM]	·	·	·
O=C1C2C(C(=O)N1/N=C/c1ccc(N3CCCCC3)o1)C1C=CC2C12CC2 (stereo not drawn)	-4%	-30%	?	-23%	-3%	?	28µM*	32µM*
CN(C)c1ccc(C(=O)NC2CCCc3ccccc32)cc1 (stereo not drawn)	-6%	-29%	24%[12.7 µM]	-4%	28%	-6	·	·
Cc1occc1-c1nnc(SCc2nnc(-c3ccc(Cl)cc3)o2)n1C	3µM*	-21%	79µM*	-35%[11.4 µM]	?	?	-8%	-6%
COc1ccc(Cc2nc3ccccc3n2CC(=O)N/N=C/c2ccc(O)cc2)cc1OC	-8%	2%	16%	-16%	24%	1	·	·
O=C1C(=Cc2ccc(Cl)cc2)CCc2ccccc21	2%	·	·	·	·	2	25µM*	7%
CCOc1ccc(-c2cc(-c3nc(-c4ccc(OC)c(OC)c4)no3)[nH]n2)cc1	·	-10%	8%[59 µM]	-24%	23%	·	·	·
CCn1cc(/C=C/C(=O)Nc2ccn(Cc3c(F)c(F)cc(F)c3F)n2)cn1	-17%	-6%	45µM*	-25%	8%	-6	7.9µM*	13µM*
CCN(CC)S(=O)(=O)c1ccc(C(=O)NC(=S)N(CCC#N)Cc2cccnc2)cc1	-9%	4%	13µM*	-9%	18%	-1	13µM*	13µM*
CCn1c(SC)nnc1C1CCN(S(=O)(=O)c2ccc(OC)cc2)CC1	-19%	-3%	73%[59 µM]	-20%[57.1 µM]	19%	2	·	·
O=C1C(=Cc2ccc(F)cc2)CCc2ccccc21	-15%	·	·	·	·	?	28µM*	10%
CN1CCN(C(CNC(=O)C(=O)NC2CCCC2)c2ccc(F)cc2)CC1 (stereo not drawn)	-5%	-3%	?	-1%	18%	-3	·	·
CC(O)C1CCC2C3CCC4CC(O)CCC4(C)C3CCC12C (stereo not drawn)	·	·	16%[59 µM]	·	·	·	·	·
CCOc1ccc(NC(=O)CN2C(=O)NC(CCc3ccccc3)C2=O)cc1OCC (stereo not drawn)	3%	·	·	5%	29%	-1	·	·
CCOc1ccccc1NC(=O)c1cn(C2CCCC2)c(=O)c2c1c1ccccc1n2C	·	13%	10%[59 µM]	-5%	64%	·	·	·
C/C=C(\C)C(=O)OC1[C@H](OC(C)=O)C2(CO)C(CC1(C)C)C1=CCC3C4(C)CCC(O[C@@H]5O[C@H](C(=O)O)[C@@H](O[C@@H]6O[C@H](CO)[C@@H](O)[C@H](O)[C@H]6O)[C@H](O)[C@H]5O[C@H]5O[C@H](CO)[C@@H](O)[C@H](O)[C@H]5O)[C@](C)(CO)C4CCC3(C)[C@]1(C)C[C@H]2O (stereo partly drawn)	-26%	·	·	-33%	0%	-16	·	·
SMILES	PLK1 PBD inh	BAZ2B block	G9a block	JMJD2A Tudor inh	HP1b binding inh	PI5P4Ka inh	TbPYK inh	TbPYK orthogonal
Clc1ccc(CSc2nccn2Cc2ccccc2)cc1	-2%	?	-11%[0.501 µM]	3.2µM*	-4%	4	1.3µM*	1.1µM*
CC(C)OCCCN1CC(=O)N2C(c3cccc([N+](=O)[O-])c3)c3[nH]c4ccccc4c3C[C@H]2C1=O (stereo partly drawn)	-1%	-25%	-16%	-34%	-2%	0	·	·
O=C(NCc1cccc(Cl)c1)c1cccc(C(F)(F)F)c1	1%	25%	39%	36%	77%	·	·	·
CCc1ccccc1SCc1noc(C(=O)NCC2CCCO2)c1C(=O)O (stereo not drawn)	-10%	-33%	-2%[0.0925 µM]	-4%	54%	-1	·	·
O=C(O)COc1ccccc1-c1ccccc1	1%	-1%	-1%	-2%	29%	6	·	·
Nc1c(C(=O)N2CCOCC2)sc2nc(N3CCOCC3)c3c(c12)CCCC3	27µM*	-14%	10µM*	?	5%	-22	7.9µM*	14µM*
COc1ccc(CCC(=O)O)c(C(CC(=O)O)C(=O)O)c1OS(=O)(=O)c1ccc(C)cc1 (stereo not drawn)	3%	·	·	·	·	-13	·	·
NC(=O)Cn1c(=O)n(Cc2ccco2)c(=O)c2c3c(sc21)CCCCC3	?	?	20µM*	56µM*	-45%	·	?	?
COc1ccc(C2=Nn3c(nnc3-c3ccc(OC)c(OC)c3)SC2)cc1OC	·	·	·	-12%	·	·	·	·
CCOc1ccc(NC(=O)CN2CCN(CC(=O)Nc3ccccc3OCC)CC2)cc1	·	0%	3%[59 µM]	-6%	27%[57 µM]	·	·	·
CCN(CC)c1ccc(C(=C2C=CC(=[N+](CC)CC)C=C2)c2ccc(N(CC)CC)cc2)cc1	30µM*	·	·	1.3µM*	2.8µM*	-73*	22µM*	14%
Cn1nc(-c2ccc(Cl)cc2)c2cc(C(=O)NCCCN3CCOCC3)sc21	-7%	-16%	-45%	-19%	10%	4	·	·

Screens deposited in PubChem BioAssay by National Center for Advancing Translational Sciences (NCATS).
